DT40 TDP1 no CPT: qHTS for Inhibitors of human tyrosyl-DNA phosphodiesterase 1 (TDP1): qHTS in cells in absence of CPT. DT40 Tdp1-/- hTDP1 cells, no CPT, ATP luminescence, 48 h. Potency, µM (doses to about 46.2 µM), actives largely listed as inhibitors. hit rate 15% among 420,000. AID 686978, 2013; further: nearly all actives have a fitted effect of over 55% in size
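Seeded 400 DT40-hTDP1 cells/well (vehicle DMSO, no 20 nM CPT); pinned compounds; ≥48 hr at 37 °C; CellTiter-Glo luminescence as viability measure.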
IL1B secr inh: blocks inflammasome-driven IL-1 beta release | AID 743279 | activity change, % at 57.5 µM | hit rate 4.7% among 360,000 | THP-1 LPS/ATP IL-1B secretion, AlphaLISA, 16 h; active compounds read low; in the data active means activity change below about -50%; inconclusive means mostly about -30% to -49%
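Secreted IL-1B measured by AlphaLISA bead assay after 16 h compound exposure of THP-1 cells; compounds (final up to 57.5 uM) added 1 h before LPS (250 ng/mL) and ATP (1.25 mM) stimulation; lower signal means less secretion.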
TDP1 block: TDP1 (human) enzyme inhibition; Q9NUW8; recombinant TDP1, AlphaScreen DNA substrate cleavage; Potency, µM (highest dose often 130 µM), actives largely listed as inhibitors; hit rate 0.28% among 350,000; AID 485290; further: nearly all actives have a fitted effect of over 40% in size
Target sequence (Q9NUW8 whole entry, looked up): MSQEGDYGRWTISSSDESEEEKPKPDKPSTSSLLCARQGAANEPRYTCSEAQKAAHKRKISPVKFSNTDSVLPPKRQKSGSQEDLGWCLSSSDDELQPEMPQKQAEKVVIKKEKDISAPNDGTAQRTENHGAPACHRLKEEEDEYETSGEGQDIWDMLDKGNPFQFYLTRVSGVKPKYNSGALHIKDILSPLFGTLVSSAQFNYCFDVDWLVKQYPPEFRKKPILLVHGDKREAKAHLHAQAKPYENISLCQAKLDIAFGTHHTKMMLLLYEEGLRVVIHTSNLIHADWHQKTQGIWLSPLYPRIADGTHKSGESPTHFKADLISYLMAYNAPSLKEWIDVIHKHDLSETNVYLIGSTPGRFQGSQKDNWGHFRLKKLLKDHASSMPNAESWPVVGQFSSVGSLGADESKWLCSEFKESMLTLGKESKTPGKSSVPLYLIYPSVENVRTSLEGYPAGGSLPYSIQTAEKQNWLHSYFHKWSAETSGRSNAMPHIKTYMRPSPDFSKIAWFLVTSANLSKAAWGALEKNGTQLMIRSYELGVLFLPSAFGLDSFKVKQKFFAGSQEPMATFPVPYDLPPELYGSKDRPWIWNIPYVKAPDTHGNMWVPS
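Tdp1 1 nM final; 15 min RT w/ cpd; substrate 15 nM, 5 min; beads 10 ug/ml, 10 min; AlphaScreen read. Neg ctrl: no enzyme.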
DT40 TDP1 CPT: growth inhibition of DT40 Tdp1-/-;hTDP1 cells with camptothecin (screen for TDP1 inhibitors) | hit rate 12% among 420,000 | Potency, µM (series often up to 46.2 µM), hits mostly inhibitors | chicken DT40 Tdp1-/-;hTDP1 cells + 20 nM CPT, ATP luminescence, 48 h | AID 686979; further: nearly all actives have a fitted effect of over 55% in size
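Cell growth measured by CellTiter-Glo luminescence after a minimum 48 h, 37 C compound exposure with 20 nM CPT in Tdp1-knockout DT40 cells stably expressing hTDP1, seeded 400/well; qHTS titration format.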
TGFb SMAD3 inh: inhibitors of TGF-b signaling; AID 588855; Potency, µM (titrated, usually from 46.1 µM), most hits filed as inhibitors; HepG2 CAGA-GFP TGF-b/SMAD3 reporter, GFP fluorescence, 18 h; TGF-beta stimulated, 500 pg/mL final; hit rate 1.2% among 410,000; further: nearly all actives have a fitted effect of over 65% in size
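Inhibition of TGF-beta-driven CAGA-GFP reporter expression in HEPG2 cells is measured by cellular GFP fluorescence after 18 h stimulation with 500 pg/mL recombinant TGF-beta in 1% FBS medium at 37 degrees C.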
HepG2 viability: counter-screen for TGF-b inhibitors: cytotoxicity in HepG2 cells; HepG2 CAGA-GFP viability, ATP luminescence, 18 h; Potency, µM (top dose mostly 46.1 µM), most hits filed as cytotoxic; hit rate 0.76% among 410,000
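HepG2 CAGA-GFP cells (1000/well, DMEM with 1% FBS) received compound, then TGF-beta at 500 pg/mL final, and were incubated 18 hours at 37 degrees C. Viability was read by CellTiter-Glo luminescence. Media-only wells were set as complete cell-killing and DMSO as no toxicity.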
Hits are given with their value; i = inactive; ? = inconclusive; nt = not tested or not shown; ! = not active in a repeat; [ ] = another dose, or the depositor's remark. Hits are enriched below; roughly 18% of the tested compounds scored in any of these assays. Unless noted, the call rests on the fitted dose curve; in most records, active means well fitted curve in the direction sought with a large enough effect; inconclusive means small, poorly fitted or top-dose-only effect, or another doubt; inactive means no such curve, though single readings can be large; an effect the other way counts as inactive or inconclusive.

SMILES	DT40 TDP1 no CPT	IL1B secr inh	TDP1 block	DT40 TDP1 CPT	TGFb SMAD3 inh	HepG2 viability
COc1ccc2c(c1)O[C@@H](c1ccc3c(c1)OCO3)[C@H](OC(=O)NCCOc1ccccc1)C2=O	nt	nt	i	nt	nt	nt
O=C(ONC1=NCCCCC1)c1c(F)cccc1F	?	i	i	16.4µM	i	i
COc1cc(Nc2ccn3nccc3n2)cc(OC)c1OC	i	i	nt	?	i	i
CCN1CCN(C(=S)Nc2ccc3nc(N4CCN(CC)CC4)cc(C)c3c2)CC1	?	?	i	i	?	i
Cc1ccc2oc(C(=O)Nc3cccc(-c4nc5ccccc5s4)c3)c(C)c2c1	?	nt	i	?	i	i
CC(=O)c1ccc(NC(=O)CSc2ccc3nc(-c4ccccc4)cn3n2)cc1	26µM	nt	i	?	?	i
Cc1ccc(CNc2ncnc3ccc(-c4c(C)noc4C)cc23)o1	nt	nt	i	nt	nt	nt
CCn1c(C)[n+](Cc2ccccc2)c2ccc(C(=O)OC)cc21	i	i	i	i	i	i
Cc1ccc(/C=N/NC(=O)c2n[nH]c3c2CCCC3)cc1	0.92µM	nt	i	0.82µM	?	i
CC(=O)CSc1nc2ccc(Nc3nc(N4CCOCC4)nc(N4CCOCC4)n3)cc2s1	?	i	i	?	i	i
Cc1sc(NC(=O)c2ccccc2F)c(CN2CCCCC2C)c1C (centres undefined)	12µM	i	i	18µM	i	i
Cc1nn(Cc2ccccc2)c(C)c1CNC(=O)CN=C1NS(=O)(=O)c2ccccc21	?	i	i	i	i	i
CC1(C)CC(NC(=O)c2ccc(-c3ccc([N+](=O)[O-])cc3)o2)CC(C)(C)N1	?	?	i	?	i	i
CCCCCc1ccc(-c2cn(CCCOCc3ccccc3)nn2)cc1	22.4µM	i	nt	?	?	i
Cn1cc(C(=O)CCl)c2ccccc21	4.6µM	-100	i	2.3µM	13µM	16µM
Cc1oc(-c2cccc(Cl)c2)nc1Cn1c(SCc2ccc(F)cc2)nc2cccnc21	25.9µM	nt	i	25.9µM	i	i
Cc1ccc(NS(=O)(=O)c2cccc(C(=O)NCC(c3ccco3)N3CCCCC3)c2)cc1 (centres undefined)	?	i	i	26µM	?	i
COC(=O)C1(CC(C)C)C=C2C(=C(C(C)C)C(=O)C2C)CN1 (centres undefined)	nt	nt	i	nt	nt	nt
CCCCn1nnnc1C(c1ccccc1)N1CCN(c2ncccn2)CC1 (centres undefined)	21µM	i	nt	?	nt	nt
O=C(Nc1ccccc1)N1CC[C@@]2(CCCN(C(=O)c3csnn3)C2)C1	i	nt	nt	i	nt	nt
COc1ccccc1N1CCN(C(=O)CCNC(=O)c2ccco2)CC1	i	i	i	i	i	i
CC(C(=O)Nc1ccc(S(=O)(=O)N2CCCC2)cc1)N1CCN(c2ccccc2O)CC1 (centres undefined)	23µM	i	i	?	i	i
CC(C)Oc1cccc(C2NC(=O)c3ccccc3O2)c1 (centres undefined)	i	i	nt	i	i	i
O=C(CNS(=O)(=O)c1c(Cl)cccc1Cl)N1CCCCCC1	i	i	nt	i	i	i
CCn1c(SCC(=O)N2CCCCC2)nc2c(c1=O)SCC2	?	i	i	i	i	i
SMILES	DT40 TDP1 no CPT	IL1B secr inh	TDP1 block	DT40 TDP1 CPT	TGFb SMAD3 inh	HepG2 viability
Cc1cccc(NC(=O)c2c(F)c(F)c(F)c(F)c2F)c1	i	i	i	i	i	i
CN(CC(=O)Nc1ccc(OC(F)(F)F)cc1)C(=O)c1ccccc1SCC(=O)N1CCCC1	?	i	nt	23.1µM	?	i
CCCOc1ccc(CCCN=C(N)N)cc1Cl	2.1µM	-90	i	2.1µM	?	i
CC(=O)c1sc2c(c1C)c(=O)n(-c1ccc(Cl)cc1)c(=O)n2Cc1ccc(Cl)cc1	8.2µM	nt	i	8.2µM	i	i
CCCCCCSc1ccc(-c2nc3cc(C)ccn3c2NC2CCCCC2)cc1	11.6µM	-70.0!	i	18.4µM	?	i
COc1ccc(CCNC(=O)c2ccc3c(c2)N(Cc2ccc(Cl)cc2)CCS3)c(OC)c1	nt	nt	i	nt	i	i
Cc1ccc(Nc2nc(N)c([N+](=O)[O-])c(N3CCCC(C)C3)n2)cc1C (centres undefined)	?	-98.0	i	?	i	i
COc1ccc(CNC(=O)c2ccc(CS(=O)(=O)c3ccc(OC)cc3)o2)cc1	?	i	i	?	i	i
O=C1/C(=C/c2ccc(S(=O)(=O)O)cc2S(=O)(=O)O)CCc2ccccc21	i	i	nt	i	nt	nt
Cc1coc(C)c1C(=O)CC1(O)C(=O)N(Cc2ccccc2)c2ccccc21 (centres undefined)	23.1µM	i	i	16.4µM	?	i
O=C(NC1CCCCC1)C(c1cc2ccccc2o1)N1CCOCC1 (centres undefined)	i	i	nt	i	i	i

Source: PubChem BioAssay
